# LANA DNA inh – blocks KSHV LANA C-terminal domain binding to DNA | MBP-C-LANA/FAM-LBS DNA binding, fluorescence polarization | inhibition, % at 9 µM | 0.078% of 340,000 active;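 active means highest replicate inhibition at or above 60% at 9 µM, even if other replicates fall short; inactive means all replicates below 60% inhibition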;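 further: 0% = neutral control wells and 100% = 4 µM acridine orange control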
# Keap1-Nrf2 PPI – disrupts human Keap1 binding to Nrf2 peptide. Q14145. Keap1 Kelch-Nrf2 peptide fluorescence polarization, 1536-well. inhibition, % at 9.4 µM. 0.15% of 340,000 active. AID 504523; in the data active means inhibition above about 12%; inconclusive means no clear call, values can overlap the other calls; inactive means below about 7.3%;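 further: human Keap1 Kelch domain with fluorescein labeled Nrf2 9mer peptide probe; 0% = neutral control wells and 100% = peptide positive control; higher means more block of Keap1 binding to Nrf2 peptide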
# RTF Ca sens inh – cardiac RTF calcium desensitization | IANBD-labeled cardiac RTF, Ca2+ fluorescence | 0.12% of 340,000 active | inhibition, % at 7.15 µM | AID 493244 | P19429+P45379;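 active means inhibition above the mean inhibition of all tested compounds plus 3 SD, cut at about 17% in these data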;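 further: assay run at fixed EC70 calcium of 1.6 mM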
# RTF Ca sens act – cardiac RTF calcium sensitization | P19429+P45379 | IANBD-labeled TnC RTF fluorescence at EC20 calcium; 0% EC20 calcium, 100% full calcium | activation, % at 7.2 µM | 0.24% of 340,000 active | AID 493008;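 active means activation above the mean over all tested compounds plus 3 SD, cut at about 30% in these data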;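 further: rise in fluorescence read as greater calcium sensitivity of cardiac thin filaments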
# IDE inh – inhibits human insulin-degrading enzyme in HEK cells; P14735; FAbetaB cleavage, fluorescence polarization; inhibition, % at 5.59 µM; 0.41% of 320,000 active; AID 434962;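 active means percent inhibition above the average of all tested compounds plus 3 SD, set per screening campaign, cut at about 16% in these data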;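 further: IDE supplied by intact live HEK cells; FP after avidin binding of uncleaved biotin substrate so inhibition keeps polarization high; 0% = DMSO wells and 100% = 60 µM reference IDE inhibitor Ii1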
# IDE cell activ – activators of human insulin-degrading enzyme in cells. P14735. HEK cells, FAbeta-B cleavage, fluorescence polarization; 0% vehicle, 100% cell-free pure enzyme wells. activation, % at 5.96 µM. 0.073% of 340,000 active;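 active means activation above the mean of all tested compounds plus 3 SD, set per screening campaign, cut at about 17% in these data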
# IDE inh confirm – confirmation of human insulin-degrading enzyme inhibitors in cells. AID 435028. shares compounds with IDE inh. 51% of 1,200 active. inhibition, % at 5.59 µM. HEK cells, FAbetaB cleavage, fluorescence polarization;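 active means mean inhibition across triplicate wells above the cutoff set by the earlier primary insulin-degrading enzyme screen, cut at about 16% in these data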;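 further: 0% = DMSO wells and 100% = 60 µM reference IDE inhibitor Ii1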
# HEK cytotox – HEK cell cytotoxicity, counter-screen for IDE inhibitors; shares compounds with IDE inh; HEK293 cytotoxicity, ATP luminescence; inhibition, % at 5.59 µM; 28% of 1,200 active; AID 449730; in the data active means inhibition above about 22%;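 further: 0% = vehicle wells and 100% = reference cytotoxic drug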
# The depositor's hits bear a star; ? = inconclusive; / = not tested or not shown. Sampled rows, rich in hits. Any-hit rate of the full collection: about 0.81%.
SMILES,LANA DNA inh,Keap1-Nrf2 PPI,RTF Ca sens inh,RTF Ca sens act,IDE inh,IDE cell activ,IDE inh confirm,HEK cytotox
O=C(OC(C(=O)NC1CCCCC1)c1ccc(C(F)(F)F)cc1)c1ccco1 (stereo not drawn),0.7,-2.3,0.1,-9.1,5.2,-0.1,/,/
CCOC(=O)C1(Cc2ccccc2)CCN(Cc2cn(CC(=O)OC)c3ccccc23)CC1,0.6,-6.3,-6.2,7.9,3.8,-2.1,/,/
CC1CC1C(=O)OCC(=O)Nc1cc(S(=O)(=O)N2CCCCC2)ccc1Cl (stereo not drawn),-0.7,-2.7,-8.6,-0.8,-1.4,-4.6,/,/
CCCCCCc1cc2cc(-c3nnc(-c4ccccc4O)o3)c(=O)oc2cc1O,-0.7,-1.3,-139.9,58.3*,37.8*,-70.2,117.7*,8.0
COCCNC(=S)N1CCN(c2nc(-c3ccc(Cl)cc3)cs2)CC1,-1.4,-1.9,-0.1,0.3,17.1*,-17.5,11.4,15.3
O=C(CN1C(=O)NC2(CCCCC2)C1=O)N1CCN(c2ncccn2)CC1,-0.5,-1.5,-4.7,0.2,-1.6,4.1,/,/
COc1cccc2c1C(=O)C=C(C)C2=O,-1.3,-0.5,0.8,2.8,34.0*,-18.4,72.0*,34.2*
O=C(O)CN1C(=O)/C(=C\c2cn(CC(=O)N3CCOCC3)c3ccccc23)SC1=S,-35.3,-185.9,-154.1,134.2*,67.0*,-108.4,114.2*,9.0
CCOc1cc(C(=O)N2CCN(c3ccccn3)CC2)cc(OCC)c1OCC,-0.3,-2.8,5.0,-3.2,2.2,6.5,/,/
CN(C)c1ccc(/C=C(\C#N)C(=O)OCC(=O)N(C)C2CCS(=O)(=O)C2)cc1 (stereo not drawn),0.9,-2.8,-12.8,5.1,16.5*,-7.7,13.1,4.1
CCNC(=S)N1CCN(c2nc(-c3ccc(F)cc3)cs2)CC1,-1.0,-3.1,5.9,-5.0,19.2*,-16.5,6.1,15.4
CCOc1ccccc1-c1ccc(C(=O)NCc2ccccc2)o1,2.1,-1.7,-7.4,-4.8,4.9,-1.8,/,/
CNC(=S)N1CCN(c2nc(-c3ccc(Cl)cc3)cs2)CC1,2.3,-1.1,-0.3,-2.3,17.7*,-13.4,8.1,23.2*
CN(C)S(=O)(=O)c1ccc(NC(=O)CSc2ncnc3ccccc23)cc1,-0.5,-0.8,-5.6,-1.2,19.3*,-7.6,1.4,11.0
COc1cc(/C=C/c2nc3ccccc3c(=O)[nH]2)cc(Br)c1O,-1.4,1.5,-7.5,10.5,43.9*,-156.8,143.4*,12.8
O=C(C1=NN(c2ccccc2)C2C(=O)N(c3cccc(Cl)c3)C(=O)C12)c1ccccc1 (stereo not drawn),60.5*,?,-27.5,46.7*,30.7*,-23.1,27.9*,10.8
C1=C(CCNc2ncnc3c2[nH]c2ccccc23)CCCC1,2.5,-5.0,-20.6,-5.6,34.8*,-35.2,13.3,87.5*
COc1cc(N2CCCC2)c(OC)cc1/C=C(/C#N)c1ccc(F)cc1,1.2,-3.0,-67.6,13.7,3.5,-7.2,/,/
O=C1CCC(=O)c2ccc3c4c(ccc1c24)CC3,1.4,-3.9,-0.3,-2.1,/,1.4,/,/
O=C(Nc1ccc(Cl)cc1)N1CCN(c2ccc3nnc(-c4ccc(F)cc4)n3n2)CC1,-0.6,-1.0,-0.2,1.7,22.4*,-29.2,13.0,10.6
O=C(NCc1ccc(OC(F)(F)F)cc1)c1cccc2c1C(=O)c1ccc(N3CCC(Cc4ccccc4)CC3)cc1S2(=O)=O,18.0,-8.8,-7.8,9.6,2.6,4.9,/,/
COc1ccc(C(=O)Sc2nncc3ccccc23)cc1,-0.7,-1.6,-5.4,-5.9,-4.0,0.5,/,/
CCc1cccc(-n2c(SCC(=O)c3c(N)n(C4CC4)c(=O)[nH]c3=O)nnc2N2CCOCC2)c1,-0.5,-4.2,-4.7,5.5,/,-3.8,/,/
COc1cc2cc(C(=O)N/N=C/c3ccccc3Cl)[nH]c2cc1OC,1.0,3.9,-0.9,-6.1,17.2*,-12.3,4.5,16.9
COc1cc(/C=C2\SC(=O)N(CC(=O)Nc3ccccc3F)C2=O)cc(Cl)c1O,-0.4,0.2,-2.6,-0.8,47.8*,-138.4,95.6*,17.2
